Compound activity deposited in PubChem by National Center for Advancing Translational Sciences (NCATS).
Sm TGR inh: blocks Schistosoma mansoni thioredoxin glutathione reductase; Q962Y6; purified TGR, DTNB reduction, TNB absorbance 405 nm; Potency, µM (highest dose often 114 µM), for inactives: at the highest dose activity change, negative = inhibition, most hits filed as inhibitors; hit rate 3% among 360,000; AID 485364; note: potency is the fitted concentration of half-maximal effect; nearly all actives have a fitted effect of over 60% in size
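TGR 20 nM + NADPH 100 uM (dispensed conc.), cpd preinc 15 min RT; start with NADPH (500 uM addition) then DTNB (15 mM addition). Kinetic TNB absorbance, 405 nm filter. Four-parameter Hill fit across titration.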
FMDV antiviral: foot and mouth disease virus antiviral activity | FMDV antiviral cell-based qHTS | Potency, µM (titrated, usually from 57.9 µM), without a hit: top-dose activity change, negative = inhibition, hits mostly inhibitors | hit rate 1.2% among 410,000; calls by dose curve; tested in HEK293T cells; note: read-out not given here; potency is the fitted concentration of half-maximal effect; nearly all actives have a fitted effect of over 45% in size
HCV inh: blocks hepatitis C virus; Huh7.5.1 HCVcc-Cre infection, luciferase reporter, 44 h; Potency, µM (doses to about 41.8 µM), inactives show at the highest dose activity change, negative = inhibition, hits mostly inhibitors; hit rate 3.4% among 340,000; AID 651820; note: potency is the fitted concentration of half-maximal effect
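After 44 h co-culture of compound, cells and HCVcc-Cre (~0.5 moi), substrate is added for 15 min at room temperature and luciferase measured over 15 sec. Cells were seeded at 1,000/well and pre-cultured 4 h.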
VACV mCherry inh: vaccinia inhibition (mCherry reporter); Vaccinia virus mCherry reporter infection, fluorescence; Potency, µM (highest dose often 36.5 µM), for inactives: top-dose activity change, negative = inhibition, most hits filed as inhibitors; hit rate 0.63% among 310,000; AID 720579; calls by dose curve; tested in A549 cells; note: potency is the fitted concentration of half-maximal effect; nearly all actives have a fitted effect of over 35% in size
VACV Venus inh: vaccinia inhibition (Venus reporter). Vaccinia virus Venus reporter expression, fluorescence. Potency, µM (titrated, usually from 36.5 µM), without a hit: at the top dose activity change, negative = inhibition, usual class: inhibitors. hit rate 0.46% among 330,000; calls by dose curve; tested in A549 cells; note: potency is the fitted concentration of half-maximal effect; nearly all actives have a fitted effect of over 30% in size
HCMV antiviral: inhibitors of human cytomegalovirus. hit rate 4.5% among 410,000. HFF cells, HCMV-luciferase reporter, 72 h; stronger effect = lower value. activity change, negative = inhibition, % at 57.5 µM; in the data active = activity change below about -60%; inconclusive = no clear call, values can overlap the other calls; inactive = above about -39%
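Compounds were evaluated in HFFs infected with an HCMV luciferase reporter virus (MOI 1 PFU/cell). Luciferase in lysates collected 72 h post infection served as the replication measure.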
Starred values were filed as active, the others as inactive; [ ] = another dose, or the depositor's remark. Most compounds without a hit are left out; they make up all but 9.3% or so of the library. Unless noted, calls come from the whole dose curve; as a rule, active = well fitted curve in the direction sought with a large enough effect; inconclusive = small, poorly fitted or top-dose-only effect, or another doubt; inactive = no such curve, though single readings can be large; an effect the other way counts as inactive or inconclusive. % is set by controls: 0 for no effect and ±100 for the full control effect.

How did N=c1ccn(CC(=O)c2ccc(-c3ccccc3)cc2)cc1 do in these assays?
Sm TGR inh: -3.8%; FMDV antiviral: inconclusive; HCV inh: 0.891µM*; VACV mCherry inh: inconclusive; VACV Venus inh: inconclusive; HCMV antiviral: -76.2*

What do the screens show for `Cc1[nH]c2ccccc2c1C(=O)COC(=O)c1c(-c2ccccc2Cl)noc1C`?
Sm TGR inh: -4.5%; FMDV antiviral: -23.3%; HCV inh: inconclusive; VACV mCherry inh: inconclusive; VACV Venus inh: inconclusive; HCMV antiviral: -74.5*

How did CCC1CCCCN1C(=O)CSc1nc2c([nH]c3ccccc32)c(=O)n1-c1cccc(OC)c1 (stereo not given) do in these assays?
Sm TGR inh: -0.6%; FMDV antiviral: -12.0%; VACV mCherry inh: inconclusive; VACV Venus inh: -27.9%; HCMV antiviral: -90.9*

How did CN(C)c1nc(NC(C)(C)C)nc(SCC(=O)Nc2ccccc2)n1 do in these assays?
Sm TGR inh: -28.9%; FMDV antiviral: inconclusive; HCV inh: inconclusive; VACV mCherry inh: -15.3%; VACV Venus inh: -16.7%; HCMV antiviral: -37.3

What do the screens show for `CCc1cccc(NC(=O)CN2C(=O)CN=C(c3ccccc3F)c3cc(Cl)ccc32)c1`?
Sm TGR inh: 13.5%; FMDV antiviral: -22.2%; VACV mCherry inh: -29.4%; VACV Venus inh: -20.9%; HCMV antiviral: -25.8

What do the screens show for `COc1ccc(CNC(=O)c2cc3ccccc3oc2=O)cc1`?
Sm TGR inh: 12.5%; FMDV antiviral: 23.8%; HCV inh: 9.8%; HCMV antiviral: -24.2

How did O=C(c1cccc([N+](=O)[O-])c1)N1CCN(c2ncccn2)CC1 do in these assays?
Sm TGR inh: 0.0%; FMDV antiviral: 6.2%; HCV inh: -1.6%; HCMV antiviral: -28.1

Results for COc1ccc(NC(=O)CN(C)C(=O)/C=C/c2ccc(S(=O)(=O)N3CCCCCC3)cc2)cc1 ?
Sm TGR inh: -22.5%; FMDV antiviral: -24.5%; HCV inh: inconclusive; VACV mCherry inh: -13.0%; VACV Venus inh: -26.9%; HCMV antiviral: -76.5*

How did COc1ccc(N(C)S(=O)(=O)c2cccc(C(=O)NC3CCC(C)CC3)c2)cc1 (stereo not given) do in these assays?
Sm TGR inh: 13.2%; FMDV antiviral: -18.8%; HCV inh: inconclusive; VACV mCherry inh: inactive; VACV Venus inh: -21.9%; HCMV antiviral: -61.9*

Results for COc1ccc(C2CC(=O)N(Cc3ccc(F)cc3)c3ccccc3S2)cc1 (stereo not given) ?
Sm TGR inh: 2.2%; FMDV antiviral: inconclusive; VACV mCherry inh: -9.7%; VACV Venus inh: -9.2%; HCMV antiviral: inconclusive

How did C=CCNC1=C(Cl)C(=O)c2ccccc2C1=O do in these assays?
Sm TGR inh: 44.7µM*; FMDV antiviral: -14.3%; HCV inh: inconclusive; VACV mCherry inh: inconclusive; VACV Venus inh: 12.6µM*; HCMV antiviral: 68.4

How did CCOc1ccc2[nH]c(=O)c(CN(CCO)C(c3nnnn3C3CCCCC3)C(C)C)cc2c1 (stereo not given) do in these assays?
Sm TGR inh: 0.0%; FMDV antiviral: 1.9%; HCV inh: 16.1%; VACV mCherry inh: -13.4%; VACV Venus inh: -6.6%; HCMV antiviral: -12.9

What do the screens show for `CC(C1CC1)N(Cc1ccccc1)C(=O)NC(=O)c1ccc(F)cc1` (stereo not given)?
Sm TGR inh: 2.9%; FMDV antiviral: 11.6%; HCV inh: -1.8%; VACV mCherry inh: -3.4%; VACV Venus inh: -26.3%; HCMV antiviral: 19.7

How did O=C1Nc2ccccc2C12OCC(COc1ccc(Cl)cc1)O2 (stereo not given) do in these assays?
Sm TGR inh: -8.0%; FMDV antiviral: inconclusive; HCV inh: 12.6µM*; VACV mCherry inh: -5.9%; VACV Venus inh: inconclusive; HCMV antiviral: -10.7

What do the screens show for `CSc1oc(-c2ccco2)nc1S(=O)(=O)c1ccc(F)cc1`?
Sm TGR inh: 44.7µM*; FMDV antiviral: -5.5%; HCV inh: -1.2%; VACV mCherry inh: -19.9%; VACV Venus inh: 3.5%; HCMV antiviral: 1.5

Results for CCOC(=O)N1CCc2c(sc3c2c(=O)n(Cc2ccccc2)c(=O)n3Cc2ccccc2F)C1 ?
Sm TGR inh: -3.3%; FMDV antiviral: -25.6%; HCV inh: 6.5%[8.37 µM]; VACV mCherry inh: inactive; VACV Venus inh: -20.1%; HCMV antiviral: 12.0

What do the screens show for `COc1ccccc1-c1nnc(Nc2nc3c(OC)cccc3s2)o1`?
Sm TGR inh: 2.7%; FMDV antiviral: -11.5%; HCV inh: inconclusive; VACV mCherry inh: inconclusive; VACV Venus inh: -29.4%; HCMV antiviral: -75.9*

How did COCC(=O)n1cc(C(=O)OC)c2ccccc21 do in these assays?
Sm TGR inh: -19.2%; FMDV antiviral: 6.5%; HCV inh: inconclusive; VACV mCherry inh: -6.2%; VACV Venus inh: -10.7%; HCMV antiviral: 31.7

Results for O=C(N/N=C/c1ccsc1)c1cc2ccccc2o1 ?
Sm TGR inh: 4.6%; FMDV antiviral: 16.6%; HCV inh: 13.4%; HCMV antiviral: 14.0

How did COc1ccc(NC(C)=O)cc1S(=O)(=O)NC(Cc1ccccc1)C(=O)NCc1ccccc1C (stereo not given) do in these assays?
Sm TGR inh: -5.2%; FMDV antiviral: 0.0%; HCV inh: 2.4%; VACV mCherry inh: -8.4%; VACV Venus inh: 3.3%; HCMV antiviral: 44.0

How did COc1cccc(/C=N/NC(=O)C(=O)N2CCCCCC2)c1O do in these assays?
Sm TGR inh: -4.7%; FMDV antiviral: 38.1%; HCV inh: 16.3%; VACV mCherry inh: 12.6µM*; VACV Venus inh: -26.8%; HCMV antiviral: 13.6

Results for Oc1ccc(-c2nccc(-c3ccc(F)cc3)n2)cc1 ?
Sm TGR inh: 1.2%; FMDV antiviral: 20.8%; HCV inh: -24.1%; VACV mCherry inh: -29.9%; VACV Venus inh: -22.1%; HCMV antiviral: 68.5

Results for O=C(C[n+]1ccc(/C=C/c2c[nH]c3ccccc23)c2ccccc21)c1ccccc1 ?
VACV mCherry inh: -14.0%; VACV Venus inh: -4.2%

How did C[n+]1c(-c2ccccc2)cc2c(=Cc3ccc([N+](=O)[O-])cc3)c3ccccc3n21 do in these assays?
FMDV antiviral: inconclusive; HCV inh: inconclusive; VACV mCherry inh: inactive; VACV Venus inh: 232.7%; HCMV antiviral: -100.8*

Results for COc1ccc(Nc2nc(S(=O)(=O)c3ccc(C)cc3)c(Cl)s2)cc1 ?
Sm TGR inh: 5.1%; FMDV antiviral: inconclusive; HCV inh: inconclusive; VACV mCherry inh: inconclusive; VACV Venus inh: inconclusive; HCMV antiviral: -94.1*

What do the screens show for `CSc1nc(C2CC2)cc(-c2cccs2)c1C#N`?
Sm TGR inh: 0.4%; HCV inh: 11.2µM*; VACV mCherry inh: -17.8%; VACV Venus inh: -27.5%; HCMV antiviral: -102.0*

Results for CN(C(=O)COc1cc(=O)n(C)c2ccccc12)c1ccc(Br)cc1 ?
Sm TGR inh: 4.5%; FMDV antiviral: -20.7%; HCV inh: 8.1%; VACV mCherry inh: -6.7%; VACV Venus inh: -6.4%; HCMV antiviral: 15.2

What do the screens show for `COc1cc(C2C(C#N)=C(SC)NC3=C2C(=O)CCC3)ccc1O` (stereo not given)?
Sm TGR inh: -19.2%; FMDV antiviral: -14.4%; HCV inh: 22.9%; VACV mCherry inh: -19.3%; VACV Venus inh: -4.7%; HCMV antiviral: -37.5

How did Cc1ccc(NS(=O)(=O)c2ccc3[nH]c4c(c3c2)CCCCCC4)cc1Cl do in these assays?
Sm TGR inh: 0.3%; FMDV antiviral: 0.0%; VACV mCherry inh: -15.6%; VACV Venus inh: -18.7%; HCMV antiviral: -83.2*
